Measurements reported in ChEMBL document CHEMBL3988442, “University of Dundee, Small-Polar-MMV Screening Library” (2021).
The campaign covered roughly 69,000 compounds. About 950 (1.4%) showed an effect of 50% or more. The list comes from a sample in which strong results are over-represented; it also holds similar structures and randomly drawn compounds.

What follows are compounds tested on Mycobacterium tuberculosis (assay: Cornell M. t heat shock assay; also: in the data most compounds retested in dose-response had high values).
Format: functional, organism-based
Set-up: dose or concentration left out as unconfirmed
In the case of `CC(C)c1cc(CN2CCC(CC(=O)O)CC2)no1`, the “Percent Effect” value is reported as 6.455%.
For `O=C(NC[C@]12COC[C@H]1CN(Cc1cccnc1)C2)C1CCC1.O=C(O)C(F)(F)F.O=C(O)C(F)(F)F`, the “Percent Effect” value was 24.22%.
In the case of `Cc1ccc(CN(C)C(=O)CN2CCCC2c2cnn(C)c2)o1` (stereo not drawn), the “Percent Effect” value is reported as 15.31%.
For `Cc1ccsc1C(=O)N1C[C@@H]2CN(Cc3ccoc3)CCO[C@@H]2C1.O=C(O)C(F)(F)F`, the “Percent Effect” value was -4.487%.
`Cc1cnn(C2CN(Cc3noc(-c4ccccc4)n3)C2)c1` was tested, and the “Percent Effect” value was 31.69%.
With `Cc1cc(N2CCC(CO)(CC3CCCCO3)CC2)c2ccccc2n1` (stereo not drawn) the “Percent Effect” value was -3.721%.
`O=C(NCCCNc1ccc(C(F)(F)F)cn1)c1ccc(F)cc1` was tested, and the “Percent Effect” value was 26.36%.
For `Cc1cccc(CN2CCC3(CCN(c4ncccn4)C3)C2=O)c1` (stereo not drawn), the “Percent Effect” value was -17.59%.
In the case of `COc1ccc(CN2CCC3(CC(=O)N(c4cncnc4)C3)C2)cc1.O=C(O)C(F)(F)F` (stereo not drawn), the “Percent Effect” value is reported as -12.31%.
In the case of `CC(C)N(C)Cc1cncc2c1CCN(C1CCOCC1)C2.Cl.Cl.Cl`, the “Percent Effect” value is reported as 21.63%.
`CC1(C)CN(Cc2c[nH]c(CC3CCCC3)n2)CC[C@]1(C)O` was tested, and the “Percent Effect” value was 10.2%.
For `O=C(CCN1CCCN(c2nccs2)CC1)NCC1CCCCC1`, the “Percent Effect” value was 0.6887%.
`O=C(O)C(F)(F)F.O=C(O)C(F)(F)F.c1cnc(N2C[C@H]3CN(CC4CCOC4)C[C@H]3C2)nc1` (stereo partly drawn) was tested, and the “Percent Effect” value was -39.47%.
With `CC(C)NC(=O)c1ccc2c(c1)C1(CCN(C(C)C)CC1)C(=O)N2.O=C(O)C(F)(F)F` the “Percent Effect” value was -33.29%.
With `O=C(CN1CCOC(CNc2cccnn2)C1)NCc1ccccn1` (stereo not drawn) the “Percent Effect” value was -12.01%.
With `Cc1noc(C(C)Nc2ccc(N3CCOCC3)cc2C)n1` (stereo not drawn) the “Percent Effect” value was 41.84%.
With `O=C(CC1CC1)N1CCc2ncc(CN3CCOCC3)n2CC1.O=C(O)C(F)(F)F` the “Percent Effect” value was 2.118%.
In the case of `Cc1cnn(CC2CN(CCS(C)(=O)=O)CCO2)c1` (stereo not drawn), the “Percent Effect” value is reported as 3.305%.
`Cc1ccc(NC(=O)NC(C)Cn2cccn2)cc1` (stereo not drawn) was tested, and the “Percent Effect” value was 0.5452%.
In the case of `CN1CCN(Cc2cn3c(n2)CN(Cc2cccc(F)c2)CC3)CC1.O=C(O)C(F)(F)F.O=C(O)C(F)(F)F.O=C(O)C(F)(F)F`, the “Percent Effect” value is reported as -2.625%.
`Cn1cc(CN2CCC[C@]3(C[C@H](Oc4ncccc4F)CO3)C2)cn1.O=C(O)C(F)(F)F.O=C(O)C(F)(F)F` was tested, and the “Percent Effect” value was 15.03%.
`O=C(O)C(F)(F)F.O=C(O)C(F)(F)F.c1cncc(CN2CC[C@H]3O[C@@H](COCC4CCOCC4)CC[C@H]32)c1` was tested, and the “Percent Effect” value was -5.632%.
In the case of `CCc1noc(CS(=O)(=O)Cc2ccccc2C)n1`, the “Percent Effect” value is reported as 31.56%.
`COc1ccc(CNC(C)Cn2cccn2)cc1OC` (stereo not drawn) was tested, and the “Percent Effect” value was -13.02%.
In the case of `CC(=O)N1CCCC1c1csc(Nc2cnccn2)n1` (stereo not drawn), the “Percent Effect” value is reported as -5.066%.
`COc1cc(CN2CCn3c(CO)nnc3C2)ccc1OC(C)C.O=C(O)CC(O)(CC(=O)O)C(=O)O` was tested, and the “Percent Effect” value was -10.49%.
`O=C(O)C(F)(F)F.O=C(c1ccno1)N1CCO[C@@H]2CC(COCc3ccccn3)C[C@H]21` (stereo partly drawn) was tested, and the “Percent Effect” value was 1.135%.
With `CCc1onc(C)c1C(=O)N1CCN(c2ncc3c(n2)CCOC3)CC1.Cl` the “Percent Effect” value was -10.25%.
For `CNC(=O)CN1CCCC12CCN(C(=O)c1ccsc1)CC2.O=C(O)C(F)(F)F`, the “Percent Effect” value was -20.96%.
For `O=C(NCc1cnn2cccnc12)c1cccc(CC2CCNCC2)c1`, the “Percent Effect” value was 70.42%.
`CN(C)CCOCc1nnc2n1CCN(CC1CC1)CC2.O=C(O)C(F)(F)F.O=C(O)C(F)(F)F` was tested, and the “Percent Effect” value was -19.96%.
In the case of `CC(Cn1cccn1)NCc1csc(-c2ccccc2)n1` (stereo not drawn), the “Percent Effect” value is reported as 29.32%.
In the case of `O=C(O)CC(O)(CC(=O)O)C(=O)O.O[C@@]1(c2ccccn2)CC[C@H]2CN(Cc3cccc(Cl)c3Cl)C[C@H]21`, the “Percent Effect” value is reported as 14.33%.
With `C[C@H]1CN(c2ccccn2)C[C@@]12CCN(Cc1cccnc1)C2=O.O=C(O)C(F)(F)F.O=C(O)C(F)(F)F` the “Percent Effect” value was -8.389%.
`COc1cc(N2CCC3(CCN(Cc4nccs4)CC3)C2)ncn1.O=C(O)C(F)(F)F` was tested, and the “Percent Effect” value was 24.13%.
For `O=C(O)C(F)(F)F.O=C(O)C(F)(F)F.c1cc(CO[C@@H]2CC[C@H]3[C@H]2OCCN3Cc2ccoc2)ccn1`, the “Percent Effect” value was -10.25%.
With `CCS(=O)(=O)N1C[C@@H](OCc2ccccn2)[C@@H]2OCCC[C@@H]21.O=C(O)C(F)(F)F` the “Percent Effect” value was -14.72%.
With `Cc1nn(C)cc1-c1cncn1CCN(C)C1CCCC1.Cl` the “Percent Effect” value was 1.181%.
With `O=C(O)C(F)(F)F.O=C(O)C(F)(F)F.O=C(O)C(F)(F)F.c1ccc(CN2CC[C@]3(C[C@@H](Oc4ccccn4)CO3)C2)nc1` the “Percent Effect” value was -28.12%.
`O=c1cc(CN2CCCC2)nc2n1CCCN(CC1CCOCC1)C2` was tested, and the “Percent Effect” value was -14.03%.
In the case of `COc1cc(Cl)cc(CN2CCCC(N3CCCC3)C2)c1OC` (stereo not drawn), the “Percent Effect” value is reported as 98.75%.
For `CN(C)c1nc(N)nc(CN2CCCC(c3ccccc3)CC2)n1` (stereo not drawn), the “Percent Effect” value was -13.13%.
In the case of `CC1(C(=O)N2CCOCC2)CN(Cc2ccccc2F)CCO1` (stereo not drawn), the “Percent Effect” value is reported as 10.07%.
With `O=CO.c1cc2nccc(CC3CCCN(C4CCOCC4)CC3)c2cn1` (stereo not drawn) the “Percent Effect” value was -0.8025%.
`COc1cccc([C@H]2CN(C(C)=O)[C@@H]3CCN(Cc4ccsc4)C[C@H]23)c1.Cl` was tested, and the “Percent Effect” value was -8.302%.
With `c1ccc(-c2cnc(CN3CCCC3Cn3cccn3)o2)cc1` (stereo not drawn) the “Percent Effect” value was 7.104%.
`O=C(O)C(F)(F)F.O=C(O)C(F)(F)F.O=C1CC[C@]2(CC[C@@H](NCc3cccnc3)CC2)N1Cc1ccccc1` was tested, and the “Percent Effect” value was -11.79%.
`CCc1nc(CN2CCCN(C(=O)c3cn[nH]c3C)CC2)cs1` was tested, and the “Percent Effect” value was 14.33%.
With `CN(CC(=O)N(C)C1CCCCC1)Cc1nc2c(cnn2C)c(=O)[nH]1` the “Percent Effect” value was -5.559%.
With `O=C(Nc1nccs1)C1CCCN1Cc1ccccn1` (stereo not drawn) the “Percent Effect” value was 103.1%.
With `Cn1cc(CN2CCCC23CCN(Cc2nccn2C)CC3)cn1.O=C(O)C(F)(F)F.O=C(O)C(F)(F)F` the “Percent Effect” value was -17.58%.
With `Cc1cnn(CC2CCCN2CC(=O)Nc2nc(C)cs2)c1` (stereo not drawn) the “Percent Effect” value was 100.4%.
For `CC(C)(C)Nc1c(C2CCCN(C(=O)C3CC3)C2)nc2ccccn12.Cl` (stereo not drawn), the “Percent Effect” value was -26.51%.
With `CCCc1noc(CN2CCCC2c2ccsc2)n1` (stereo not drawn) the “Percent Effect” value was 4.131%.
`c1cnn(CC2CCCCN2c2ncnc3ccsc23)c1` (stereo not drawn) was tested, and the “Percent Effect” value was -40.74%.
For `O=C1C[C@H]2CC[C@@H](CN1)N2C1CCSCC1`, the “Percent Effect” value was 14.33%.
In the case of `O=c1[nH]c(-c2ccccn2)nc2c1CCN(S(=O)(=O)N1CCCC1)C2`, the “Percent Effect” value is reported as 87.3%.
For `CCCc1nnc(N[C@H](C)c2ccc(OC)cc2)o1`, the “Percent Effect” value was 32.03%.
In the case of `Cc1cnn(CC2CCCN2CC(=O)Nc2cc(C(C)C)no2)c1` (stereo not drawn), the “Percent Effect” value is reported as 98.13%.
For `CCn1nc(CC(C)C)cc1C(=O)NCCCOC`, the “Percent Effect” value was 92.73%.
In the case of `CCOc1ccnc(N2CCN(Cc3ncccc3C)CC2)n1`, the “Percent Effect” value is reported as 17.62%.
With `CCCn1cnnc1CNC(=O)C1COc2cc(OC)ccc2C1` (stereo not drawn) the “Percent Effect” value was -11.02%.
In the case of `Cc1ccc(CN(CCCn2ccnc2)Cc2ccccc2O)s1.O=C(O)CC(O)(CC(=O)O)C(=O)O`, the “Percent Effect” value is reported as 35.85%.
In the case of `CN(C)CCN1CCO[C@@H]2CN(C(=O)c3cccs3)CC[C@@H]2C1.O=C(O)C(F)(F)F.O=C(O)C(F)(F)F`, the “Percent Effect” value is reported as -0.5819%.
With `Cc1cc(Cl)ccc1-n1ncc(C(=O)N(C)CCc2ccccn2)c1N` the “Percent Effect” value was 67.07%.
`Cn1cc(N2CC3(CCN(Cc4ccsc4)CC3)OCC2=O)cn1.O=C(O)C(F)(F)F` was tested, and the “Percent Effect” value was -18.04%.
With `CCC(=O)N1CCc2[nH]cnc2C12CCN(C(=O)c1snnc1C)CC2` the “Percent Effect” value was -5.563%.
With `COCCN1CCCn2c(nc(CNC(=O)COC)cc2=O)C1.O=C(O)C(F)(F)F` the “Percent Effect” value was 37.74%.
`Cc1nc(-c2ccc(F)c(F)c2)cc(C2CCNCC2)n1.Cl` was tested, and the “Percent Effect” value was -7.049%.
For `CC(C)(C)c1nc(CNC2CCCN(c3cccnn3)C2)no1` (stereo not drawn), the “Percent Effect” value was 53.11%.
In the case of `CC(C)Oc1cccc(CN2CCC(C(C)N3CCOCC3)CC2)c1` (stereo not drawn), the “Percent Effect” value is reported as 91.46%.
`CCN(CC(=O)NC(C)C)C(=O)c1ccc(-c2ccsc2)nc1C` was tested, and the “Percent Effect” value was -31.64%.
With `O=C1CC(NCc2ncc[nH]2)CN1CCc1cccc(Cl)c1` (stereo not drawn) the “Percent Effect” value was 14%.
`CCc1ccc(CN(CCCn2ccnc2)Cc2ccc(C)s2)o1.O=C(O)CC(O)(CC(=O)O)C(=O)O` was tested, and the “Percent Effect” value was 103.6%.
For `CCN(C)c1ncnc2c1CCN(Cc1csc(C)n1)CC2.O=C(O)C(F)(F)F.O=C(O)C(F)(F)F`, the “Percent Effect” value was 2.134%.
In the case of `CCC(NC(=O)Nc1ccc(OC)c(C)c1)c1ccncc1` (stereo not drawn), the “Percent Effect” value is reported as 91.94%.
For `Cn1cc(-c2nc(CN3CCN(CCO)CC3)cs2)cn1`, the “Percent Effect” value was 7.212%.
In the case of `Cc1nc(CN2C[C@@H]3CN(C(=O)c4ccnnc4)C[C@@H]3C2=O)cs1.O=C(O)C(F)(F)F`, the “Percent Effect” value is reported as 0.6336%.
In the case of `O=C(O)C(F)(F)F.c1ccc(CN2Cc3nccn3CC(Cn3cccn3)C2)nc1` (stereo not drawn), the “Percent Effect” value is reported as 11.05%.
With `CCOC(C)C(=O)NCCNS(C)(=O)=O` (stereo not drawn) the “Percent Effect” value was 69.12%.
In the case of `Cc1noc(C2CCN(C(=O)CCc3nccs3)CC2)n1`, the “Percent Effect” value is reported as 51.73%.
`CC(C)n1cc(C(=O)NC2CCS(=O)(=O)C2)c2ccccc2c1=O` (stereo not drawn) was tested, and the “Percent Effect” value was -0.4948%.
`CCN(CCN(C)C)c1nc(CCN)nc2sc(C)c(C)c12` was tested, and the “Percent Effect” value was 91.54%.
For `Cc1cccc(CN2CC[C@H]3[C@H]2CCN3Cc2cnn(C)c2)n1.O=C(O)C(F)(F)F.O=C(O)C(F)(F)F.O=C(O)C(F)(F)F`, the “Percent Effect” value was -12.06%.
In the case of `O=C(O)C(F)(F)F.c1cn2c(n1)CN(Cc1ccsc1)CC(Cn1cncn1)C2` (stereo not drawn), the “Percent Effect” value is reported as -22.01%.
With `COc1ccc(CN2C[C@H]3C[C@H](C(=O)Nc4cccnc4)[C@@H](C2)O3)cc1` the “Percent Effect” value was 4.187%.
With `COc1ccc(CN(Cc2cncn2C)CC2CCCO2)cc1.O=C(O)CC(O)(CC(=O)O)C(=O)O` (stereo not drawn) the “Percent Effect” value was 1.542%.
`CN1CCCC1c1cccc(Cc2ccccc2F)n1` (stereo not drawn) was tested, and the “Percent Effect” value was 69.94%.
